Assay results published in PubChem BioAssay (NCATS).
Inconclusive results are not listed. A number with no mark means an inactive call. Activity calls are given as the source filed them. Calls follow the shape of the dose curve; as a rule, active = well fitted inhibition curve with a large enough effect in the signal ratio, with a control signal flat (not every such curve was filed as active); inconclusive = small, poorly fitted or top-dose-only effect, or effect the other way, or a change in a side signal; inactive = flat fitted curve, though single readings scatter; the % refers to the signal ratio.

Assay: qHTS Assay for Identification of Small Molecule Antagonists for NFkB Signaling Pathway (AID 895)
Settings: NFkB beta-lactamase reporter cells, FRET ratio 460/530; series mostly up to 38.3 µM; activity change, negative = inhibition: at the top concentration
Procedure: NIH Molecular Libraries Screening Centers Network [MLSCN]
NIH Chemical Genomics Center [NCGC]
The TNF alpha/NFkB signaling pathway was assayed in NFkB-bla cells (Invitrogen), a ME-180 cervical carcinoma line containing a stably integrated beta-lactamase reporter gene controlled by a NFkB response element. […] The assay was screened at the EC50 of TNF alpha activation to identify inhibitors of TNF alpha/NFkB signaling.
NCGC Assay Protocol Summary:
Cells were trypsinized, washed in assay medium (AM, OPTI MEM with 0.5% fetal bovine serum, 0.1 mM nonessential amino acids, 1 mM sodium pyruvate, 10mM HEPES pH 7.3, 100U/ml penicillin, and 100 ug/ml streptomycin) and plated at 1000 cells/5 uL/well into black clear-bottom 1536 well plates. After an overnight incubation at 37 C and 5% CO2, 23 nL of compound were delivered by a pin tool, 1 uL of TNF alpha (10 pM final concentration in AM) was added and plates were incubated at 37 C for 5 hrs. One uL of LiveBLAzerTM detector mix (Invitrogen) was added, the plates incubated at room temperature for 2 hrs, and fluorescence intensity at 460 and 530 nm emission was measured at 405 nm excitation by an Envision (Perkin Elmer).
% is scaled to controls: 0 for no effect and ±100 for the full control effect; potency is read from the fitted curve at half-maximal effect.

Row | Compound | Potency | activity change, negative = inhibition [%]
1 | COc1ccc2[nH]c3c(c2c1)CCNC3 | 5.01 µM (active) | 
2 | C[N+](C)(C)CCOC(=O)CBr |  | -27.3
3 | OCc1cnc[nH]1 |  | -4.36
4 | NNC(=O)c1ccc(O)cc1 |  | 19
5 | CC(C)NP(=O)(NC(C)C)OP(=O)(NC(C)C)NC(C)C |  | 8.52
6 | Clc1cc(I)cc(Cl)c1NC1=NCCN1 |  | -21.6
7 | O=S1(=O)N(CCN2CC=C(c3c[nH]c4cc(F)ccc34)CC2)c2cccc3c2N1CCC3 |  | -6.83
8 | NCCc1ccc(S(=O)(=O)F)cc1 |  | 0.32
9 | CCCn1c(=O)c2[nH]c(C3CCCC3)nc2n(CCCOC(=O)c2ccc(S(=O)(=O)F)cc2)c1=O | 10 µM (active) | 
10 | NCCc1c[nH]c2ccc(C(N)=O)cc12 |  | -8.05
11 | NC(=O)c1cc(N2CC2)c([N+](=O)[O-])cc1[N+](=O)[O-] |  | -6.61
12 | O=C1C=CC(=O)C=C1 |  | -13.3
13 | N#CCCN |  | -2.13
14 | Cc1[nH]c2ccc(O)cc2c1CCN |  | -11.8
15 | CCCN(CCC)CCc1c[nH]c2ccc(C(N)=O)cc12 |  | -12.4
16 | O=[N+]([O-])c1cc(O)c(O)c([N+](=O)[O-])c1 |  | -1.37
17 | NC(=O)CI |  | -8.17
18 | C[C@@H]1[C@@H]2Cc3ccc(O)cc3[C@@]1(C)CCN2CC1CC1 |  | 2.62
19 | Clc1ccc(N2C[C@H]3CC[C@@H](C2)N3)nn1 |  | -3.34
20 | CCCN(CCC)C1Cc2cc(OC)c(OC)cc2C1 |  | -25.7
21 | O=C(O)c1cc[c]([Hg][Cl])cc1 |  | 18
22 | O=P(O)(O)C(Cl)(Cl)P(=O)(O)O |  | 4.49
